Drawing on PubChem BioAssay AID1159566 (Broad Institute, 2015), this text covers outcome for five compounds.

Potency and affinity values are given separately. The source made the active and inactive calls. Entries that show only a call come without a potency. The rule behind the calls is not given here.

The assay is described as follows: Dd2 malaria parasite growth inhibition potency – SYBR Green, dry powder samples, dose response (AID 1159566). Conditions: P. falciparum Dd2 growth, SYBR Green fluorescence; series mostly up to 19.5 µM.
In the case of `C[C@@H]1CN([C@H](C)CO)C(=O)c2cccc(NC(=O)c3ccc(-c4nccs4)cc3)c2O[C@H]1CN(C)Cc1ccc(C(F)(F)F)cc1`, the compound was classed as inactive.
In the case of `Cc1ccccc1-c1ccccc1[C@H]1[C@@H](C#N)N(C(=O)c2ccccc2)[C@@H]1CO` it was “inactive”; in that of `COc1ccc(S(=O)(=O)Nc2ccc3c(c2)CC(=O)N([C@@H](C)CO)C[C@H](C)[C@H](CN(C)S(=O)(=O)c2ccc(OC)cc2)O3)cc1`, “inactive”.
In the case of `O=C(NC[C@@H]1CC[C@H]2[C@H](CN2Cc2cc(-c3ccccc3)on2)O1)c1ccc2c(c1)OCO2` it was “inactive”; in that of `COc1cccc(C#Cc2ccc([C@H]3[C@@H](CO)N(C(=O)c4ccccn4)[C@H]3C#N)cc2)c1`, “inactive”.
